# Screens as filed in PubChem BioAssay.
# MEX-5 binding – C. elegans MEX-5 TCR-2 RNA binding activity; activity score (negative = inhibition of binding), % at 10 µM; AID 1832; actives 0.38% (n = 300,000); Q9XUB2; MEX-5/FITC-TCR2 RNA binding, fluorescence polarization; stronger effect = lower value;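 active means inhibition past about -25% in most replicates, and total fluorescence under double the plate's negative control median, limit read from the data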
# EBV gp42 inh – blocks Epstein-Barr virus glycoprotein 42 binding; inhibition, % (tested at 21.74 µM); AID 1085; actives 0.42% (n = 220,000); Fluorescence polarization binding assay, mP read-out; Q1HVG2; in the data active means inhibition above about 50%
# eLon inh – inhibits E. coli Lon protease; P0A9M0; purified E. coli Lon protease, fluorescence polarization; inhibition, % at 7.94 µM; actives 0.42% (n = 360,000); AID 602123; in the data active means inhibition above about 13%, passing the limit was not always enough
# GLD-1 RNA inh – GLD-1-TGE RNA interaction inhibition (C. elegans); purified GLD-1 + fluorescein TGE RNA, fluorescence polarization; AID 2280; Q17339; actives 0.44% (n = 320,000); inhibition, % at 5.96 µM;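 active means percent inhibition above a per-plate cutoff, the plate mean of test compounds plus 3 SD, cut at about 30% in these data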
# Target sequence (Q17339 whole entry, looked up): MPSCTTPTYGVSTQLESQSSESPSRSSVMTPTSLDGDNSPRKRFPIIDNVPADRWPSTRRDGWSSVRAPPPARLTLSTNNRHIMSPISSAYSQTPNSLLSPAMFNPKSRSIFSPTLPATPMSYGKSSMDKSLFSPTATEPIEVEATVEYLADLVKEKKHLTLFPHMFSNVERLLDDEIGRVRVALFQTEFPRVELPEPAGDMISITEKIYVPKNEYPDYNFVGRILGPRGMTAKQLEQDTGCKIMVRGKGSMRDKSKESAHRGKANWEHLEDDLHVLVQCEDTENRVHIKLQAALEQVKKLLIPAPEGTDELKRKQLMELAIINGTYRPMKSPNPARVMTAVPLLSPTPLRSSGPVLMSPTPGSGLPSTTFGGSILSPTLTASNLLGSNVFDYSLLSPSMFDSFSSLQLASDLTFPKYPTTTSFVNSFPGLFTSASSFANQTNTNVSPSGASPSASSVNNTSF
# MCL1-BIM inh – inhibitors of human MCL1 binding to BIM-BH3 peptide; actives 0.68% (n = 320,000); inhibition, % at 10.9 µM; Q07820; GST-MCL1 / FITC-Bim-BH3 fluorescence polarization;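 active means inhibition above the mean inhibition of all tested compounds plus 3 SD, set per campaign, cut at about 40% in these data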;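 further: higher means more loss of mP so more displacement of Bim peptide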
# BCLXL inh – inhibitors of human Bcl-xL. Q07817. GST-Bcl-xL / FITC-Bim BH3 peptide fluorescence polarization. inhibition, % at 10.9 µM. actives 0.7% (n = 320,000);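 active means inhibition above the mean of all tested compounds plus 3 SD, cutoff set per campaign, cut at about 30% in these data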;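 further: inhibitors lower millipolarization by displacing the labeled peptide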
# A number is an active result; i = inactive; ? = inconclusive; nt = no result shown. Compounds with a hit are over-represented: about 1.5% of the library has one in this group of screens.
SMILES,MEX-5 binding,EBV gp42 inh,eLon inh,GLD-1 RNA inh,MCL1-BIM inh,BCLXL inh
O=S(=O)(Nc1ccc(-c2cnco2)cc1)c1ccccc1,i,i,i,i,i,31
O=C(NC1CCCCCCC1)c1ccc2c(c1)OCO2,i,i,i,i,i,i
Cc1ccc2cc(/C=C(\C#N)C(N)=O)c(N3CCCCC3)nc2c1,?,i,i,i,i,i
Cc1[nH]c(=O)[nH]c(=O)c1CSCC(=O)OCC(=O)Nc1ccccn1,i,51,i,i,i,i
Cc1[nH][nH]c(=O)c1N=Nc1ccc(S(N)(=O)=O)cc1,-59,nt,i,i,i,i
Cc1ccc2cc(C=C(C#N)C#N)c(N3CCCCC3)nc2c1,i,117,i,i,i,i
NS(=O)(=O)c1ccc(N=Nc2c(=O)[nH]n3c(=O)c4c([nH]c23)CCCC4)cc1,-83,i,i,i,i,i
Cc1cccc(N=Nc2c(O)[nH]c3ccc(Br)cc23)c1,-32.6,nt,i,i,i,i
CC(C)CN(C(=O)CCC(=O)OCC(=O)N(C)c1ccccc1)c1c(N)n(CC(C)C)c(=O)[nH]c1=O,i,nt,i,i,i,i
Nc1nc2ncc(C(=O)c3cc(Cl)cc(Cl)c3O)cc2s1,i,i,i,i,i,32
C/C(=N\Nc1ccc(Cl)c(C(=O)O)c1)c1ccc[nH]1,-38.2,i,i,i,i,i
O=C(CCCC(=O)N/N=C\c1ccccn1)N/N=C\c1ccccn1,i,i,i,i,i,i
Cc1cccc(N=Nc2c(C)c(C#N)c(O)[nH]c2=O)c1,i,i,i,i,i,i
O=C(C=C1SCCS1)/C=C/c1ccco1,i,i,i,i,i,i
CCOC(=O)N(C)c1c(CC)nc2c(OCCOc3ccccc3)cccn12,nt,nt,i,nt,nt,nt
CCOC(=O)C1=C(Cc2ccc(OC)cc2)C(=O)c2ccccc2C1=O,nt,i,28,nt,nt,nt
Cc1ccccc1C(=O)Nc1ccc2c(C#N)c3nc4ccccc4nc3n2c1,i,112,i,i,i,42
N#C/C(=C\C1=C(N2CCOCC2)C(=C/c2cccc([N+](=O)[O-])c2)/CC1)C(=O)Nc1ccccc1F,nt,86,i,i,i,i
Cc1ccc(Cl)c2c1=NC(=O)C=2c1[nH]c(=S)[nH]c1O,-45.1,i,i,i,i,i
Cc1ccc(NCC(=O)N/N=C/c2ccc(C(=O)O)cc2)cc1,-61,i,i,i,i,i
Oc1oc(-c2ccccc2)nc1C=Nc1ccccc1,i,i,i,i,i,i
Cc1ccc(NC(=S)N2CC(C)OC(C)C2)cc1C (stereo not drawn),nt,nt,i,nt,nt,nt
O=C(NNC(=O)C1CCC1)c1ccc(Br)cc1,i,nt,i,i,i,i
Cc1onc(-c2ccccc2)c1C(=O)Nc1nnc(CC(C)C)s1,i,nt,i,i,i,i
Cc1ccc(C(=O)NCCCn2ccnc2)cc1C,i,nt,i,i,i,i
SMILES,MEX-5 binding,EBV gp42 inh,eLon inh,GLD-1 RNA inh,MCL1-BIM inh,BCLXL inh
Cc1cc(=O)cc(C)n1-c1ccc(Br)cc1,i,i,i,88,i,i
O=[N+]([O-])c1c(NCCCO)cc(Sc2nc3ccccc3s2)c2nonc12,i,i,i,i,60,44
c1ccc(-c2nc(-c3ccccn3)nc(-c3ccccn3)n2)nc1,-39,i,i,i,i,i
O=C(O)c1ccc(-c2nnn(Cc3cccc(C(F)(F)F)c3)n2)cc1,i,i,i,i,i,i
CN(C)c1ccc(/C=C/C(=O)c2cccc(Br)c2)cc1,?,144.0,i,i,i,46.1
F[B-](F)(F)c1cnc2ccccc2c1,nt,nt,i,nt,nt,nt
O=C(NCCN1CCN(C(=O)Nc2ccccc2)CC1)Nc1ccccc1,i,i,i,i,i,112
Cc1noc(C)c1C(=O)N1CCCC(C(=O)c2cccc(C(F)(F)F)c2)C1 (stereo not drawn),i,i,i,i,i,i
CCCc1ccc(C(O)c2ncc(-c3ccccc3C)[nH]2)cc1 (stereo not drawn),nt,nt,i,nt,nt,nt
COc1ccc(C2NC3=C(CCC3)C3(C#N)C(OC)(OC)N=C(N)C23C#N)cc1 (stereo not drawn),i,i,i,i,i,31
Cc1cc(=O)cc(C)n1-c1ccc2c(c1)nc(C)n2-c1ccccc1,i,nt,i,i,i,i
Cc1ccc(CNC(=O)c2ccc(-n3cccc3)cc2)cc1,i,51,i,nt,nt,nt
O=C(c1ccccc1)c1ccc(N2CCN(C(=O)c3ccc(F)cc3F)CC2)c(F)c1,nt,nt,i,nt,nt,nt
Cc1ccc(S(=O)(=O)N2CCCCC2)cc1C(=O)OC1CCCCC1=O (stereo not drawn),i,nt,i,i,i,i
N#CC1=C(N)OC2=C(CC/C2=C\c2ccccc2)C1c1ccccc1 (stereo not drawn),i,95,i,41,i,i
CCOC(=O)c1c(Nc2ccccc2N)cc(C)nc1C,nt,81,i,i,i,i
O=C(OCc1ccc([N+](=O)[O-])cc1)c1cc(=O)c2ccccc2o1,i,nt,i,i,i,i
CC1=Nc2cccc3cccc(c23)N1C,-29,i,i,i,i,i
Cc1ccc(N=Cc2nc(-c3ccc(C)cc3)oc2O)cc1,-42,i,i,nt,nt,nt
Cn1cc(Cl)c(C(=O)Nc2nc3ccc([N+](=O)[O-])cc3s2)n1,i,66.6,i,i,i,i
O=C(O)C1CC(O)CN1c1nc(Cl)ccc1[N+](=O)[O-] (stereo not drawn),i,i,i,i,i,37
NNC(=O)c1snnc1-c1ccccc1,i,i,i,i,i,i
COc1ccc(O)c(C(=O)C2c3ccccc3C(=O)N2c2ccc(C)cc2)c1 (stereo not drawn),i,i,i,i,i,31
N#CC1=C(N)OC2=C(CC/C2=C\c2ccc(F)cc2)C1c1ccc(F)cc1 (stereo not drawn),i,61,nt,i,i,i
Cn1c(O)c(C2=c3ccccc3=NC2=O)[nH]c1=S,i,i,i,i,i,i
SMILES,MEX-5 binding,EBV gp42 inh,eLon inh,GLD-1 RNA inh,MCL1-BIM inh,BCLXL inh
CCC(=O)OC1(C)C(=O)C=C2C=C(CCCCNC(=O)OC(C)(C)C)OC=C2C1=O (stereo not drawn),i,nt,nt,50,i,i
C[C@H](CO)N1C[C@H](C)[C@@H](CN(C)S(=O)(=O)c2ccc3ccccc3c2)OCc2cnnn2CCCC1=O,nt,nt,i,nt,nt,nt
Cc1ccc(/C(O)=C2\C(=O)C(=O)N(CC(C)O)C2c2ccccn2)cc1 (stereo not drawn),i,i,i,i,i,i
O=C(O)CCC1(c2ccccc2)NC(=O)NC1=O (stereo not drawn),i,i,i,i,i,i
CCc1noc(C)c1C(=O)N1CCCSC1=Nc1ccccc1Cl,i,nt,i,i,i,i
NC(=O)C1CCCN(C(=O)c2ccc(Cl)c(S(=O)(=O)N3CCc4ccccc43)c2)C1 (stereo not drawn),nt,nt,i,nt,nt,nt
Cn1c(=O)c2[nH]c(CN(Cc3ccccc3)Cc3ccccc3)nc2n(C)c1=O,i,i,i,34,i,i
Cc1ccc(CNC(=O)N2CCN(S(=O)(=O)c3ccccc3)CC2)cc1,i,nt,i,i,i,i
